{
  "source": "PubChem BioAssay (EPA / NIEHS)",
  "note": "Values joined by “and” are separate entries in the source; they are usually repeats but may differ in a detail not shown here. Equal entries are not always repeated. Active and inactive are the calls of the source. The calls were made as follows: active = hit-call score of the fitted dose curve at least 0.9, where 1 is the maximum; inactive = score below 0.9.",
  "data": [
    {"read-out": "E-selectin (Homo sapiens) (UniProt P16581)", "experiment": "BSK_IMphg_ESelectin: BioMAP Diversity Plus: IMphg Assay for Eselectin Biomarker Activity (AID 2284291)", "conditions": "primary human endothelial cells with macrophages", "how_it_was_run": "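Human venular endothelial cell–macrophage co-culture, E-selectin measured by ELISA 24 h after chemical dosing. Signal fitted in the positive direction against DMSO as negative control and baseline.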", "values": [
      {"molecule": "O=C(CC(=O)C(F)(F)C(F)(F)C(F)(F)F)c1cccs1", "AC50": "40.3 µM (active) and 42 µM (active)"},
      {"molecule": "O=P(O)(O)CCC(F)(F)C(F)(F)C(F)(F)C(F)(F)C(F)(F)C(F)(F)C(F)(F)C(F)(F)F", "AC50": "37.8 µM (active) and 34.5 µM (active)"},
      {"molecule": "O=C(O)C(F)(F)OC(F)(F)C(F)(F)OC(F)(F)C(F)(F)OC(F)(F)C(F)(F)C(F)(F)C(F)(F)F", "AC50": "40.8 µM (active) and 31.9 µM (active)"},
      {"molecule": "C=CC(=O)OCCC(F)(F)C(F)(F)C(F)(F)C(F)(F)C(F)(F)C(F)(F)C(F)(F)C(F)(F)F", "outcome": "inactive"},
      {"molecule": "O=S(=O)(O)C(F)(F)C(F)(F)C(F)(F)C(F)(F)C(F)(F)C(F)(F)C(F)(F)C(F)(F)C(F)(F)C(F)(F)F", "outcome": "inactive"},
      {"molecule": "OCC(F)(F)C(F)(F)C(F)(F)C(F)(F)C(F)(F)C(F)(F)C(F)(F)C(F)(F)C(F)(F)C(F)(F)C(F)(F)F", "AC50": "155 nM (active) and 396 nM (active)"},
      {"molecule": "O=C(O)CCC(F)(F)C(F)(F)C(F)(F)C(F)(F)C(F)(F)C(F)(F)F", "outcome": "inactive"},
      {"molecule": "CN(Cc1cnc2nc(N)nc(N)c2n1)c1ccc(C(=O)N[C@@H](CCC(=O)O)C(=O)O)cc1", "outcome": "inactive"},
      {"molecule": "O=P(O)(O)CCC(F)(F)C(F)(F)C(F)(F)C(F)(F)C(F)(F)C(F)(F)F", "outcome": "inactive"},
      {"molecule": "CN(CCO)S(=O)(=O)C(F)(F)C(F)(F)C(F)(F)C(F)(F)C(F)(F)C(F)(F)C(F)(F)C(F)(F)F", "outcome": "inactive"},
      {"molecule": "O=C(O)CCC(F)(F)C(F)(F)C(F)(F)C(F)(F)C(F)(F)F", "outcome": "inactive"}
    ]}
  ]
}
